Results reported in PubChem BioAssay (NCI).
This is part of a sample that, as a whole, favours compounds with a hit. Of some 79,000 tested, about 15% had one in any assay. Calls of active or inactive are those of the source. Cut-off read from the data, not from the text of the source: active = growth inhibition above about 70%; inactive = the rest.

Assay: NCI Yeast Anticancer Drug Screen. Data for the rad14 strain (AID 159);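 note: 0% = growth of vehicle-treated control cultures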
Details: S. cerevisiae rad14 strain growth inhibition, stronger effect = higher value
Procedure: Growth inhibition of yeast strains with defined genetic alterations is measured as a screen for potential anti-cancer activity. Selected strains with alterations in DNA damage repair or cell cycle control were exposed to compounds and growth inhibition was measured relative to vehicle treated controls. The strain used in this assay is rad14

SMILES: CC1CCC(C2=CSC3CCCCC3N2)CC1 (stereo not given)
- growth inhibition (at 1.2 µM): -20% (inactive)
- growth inhibition (at 3.7 µM): -16% (inactive)
- growth inhibition (at 11.0 µM): -11% (inactive)
- growth inhibition (at 33.0 µM): -6% (inactive)
- growth inhibition (at 100.0 µM): 76% (active)

SMILES: COc1ccc2cc(C(C)C(=O)N3CCOC3=O)ccc2c1 (stereo not given)
- growth inhibition (at 1.2 µM): -18% (inactive)
- growth inhibition (at 3.7 µM): -20% (inactive)
- growth inhibition (at 11.0 µM): -22% (inactive)
- growth inhibition (at 33.0 µM): -17% (inactive)
- growth inhibition (at 100.0 µM): 50% (inactive)

SMILES: CSC(=S)N/N=C/c1ccccc1
- growth inhibition (at 1.2 µM): -1% (inactive)
- growth inhibition (at 3.7 µM): -1% (inactive)
- growth inhibition (at 11.0 µM): 12% (inactive)
- growth inhibition (at 33.0 µM): 22% (inactive)
- growth inhibition (at 100.0 µM): 29% (inactive)

SMILES: CCCCCCCCCCCCOCCOCCOCC(N)=O
- growth inhibition (at 1.2 µM): -9% (inactive)
- growth inhibition (at 3.7 µM): -11% (inactive)
- growth inhibition (at 11.0 µM): -17% (inactive)
- growth inhibition (at 33.0 µM): 97% (active)
- growth inhibition (at 100.0 µM): 94% (active)

SMILES: CCCCCCCCCCCNC=O
- growth inhibition (at 1.2 µM): -7% (inactive)
- growth inhibition (at 3.7 µM): -17% (inactive)
- growth inhibition (at 11.0 µM): -4% (inactive)
- growth inhibition (at 33.0 µM): 30% (inactive)
- growth inhibition (at 100.0 µM): 98% (active)

SMILES: O=[N+]([O-])c1ccc(S(=O)(=O)Cc2ccccc2)c([N+](=O)[O-])c1
- growth inhibition (at 1.2 µM): 7% (inactive)
- growth inhibition (at 3.7 µM): 10% (inactive)
- growth inhibition (at 11.0 µM): 22% (inactive)
- growth inhibition (at 33.0 µM): 74% (active)
- growth inhibition (at 100.0 µM): 99% (active)

SMILES: Cc1ccnc2c(O)cccc12
- growth inhibition (at 1.2 µM): 0% (inactive)
- growth inhibition (at 3.7 µM): 24% (inactive)
- growth inhibition (at 11.0 µM): 83% (active)
- growth inhibition (at 33.0 µM): 98% (active)
- growth inhibition (at 100.0 µM): 99% (active)

SMILES: C=CCNC1=C2C[C@@H](C)C[C@H](OC)[C@H](O)[C@@H](C)/C=C(\C)[C@H](OC(N)=O)[C@@H](OC)/C=C\C=C(/C)C(=O)NC(=CC1=O)C2=O
- growth inhibition (at 1.2 µM): -73% (inactive)
- growth inhibition (at 3.7 µM): -42% (inactive)
- growth inhibition (at 11.0 µM): 55% (inactive)
- growth inhibition (at 33.0 µM): 95% (active)
- growth inhibition (at 100.0 µM): 94% (active)
